# Experimental data from PubChem BioAssay AID1776 (NMMLSC, 2009).
# The whole screen tested about 190,000 compounds, of which about 490 (0.26%) were called active. The list comes from a sample in which actives are over-represented; it also holds similar structures and randomly drawn compounds. Unmarked numbers belong to inactive results. Cut-off read from the data, not from the text of the source: active = fluorescence above about 89; inactive = the rest.
# Assay: green autofluorescence of compounds with GSH beads – biophysical, 488/530 nm, flow cytometry, artefact control, profiling panel (AID 1776);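 note: glutathione beads carrying GST-tagged Bcl family fusion proteins plus one bare bead set; values are compound well signal with DMSO vehicle wells as background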
# Conditions: compound fluorescence 488/530 nm, at 10 µM, stronger effect = higher value
row,Structure (SMILES),fluorescence (KMESF)
1,CCCCCc1nnc(NC(=O)c2ccc(=O)n(C)n2)s1,16
2,CCOC(=O)Cc1csc(NC(=O)C(C)(C)C)n1,28
3,COc1ccccc1CNC(=O)CN1CCC(n2cnc3cc(F)ccc32)CC1,10
4,O=C(/C=C/c1cn(-c2ccccc2)nc1-c1ccc2c(c1)OCCO2)NCCCN1CCOCC1,15
5,CCOc1ccc(NC(=O)NNC(=O)c2ccc(Cl)cc2Cl)cc1,21
6,Cc1nn(C)c(C)c1S(=O)(=O)N1CCC(CO)(Cc2ccc(Cl)cc2)CC1,23
7,CCCCN(C)CCNC(=O)CSCc1ccc(C)cc1,25
8,COCC(C)NC(=O)CSc1nc2nn(-c3ccccc3)c(=O)c-2c2n1CCCCC2 (stereo not given),25
9,CCCOCC(O)CC(CC)C(=O)NNC(=S)Nc1ccccc1 (stereo not given),13
10,COc1cccc(NC(=O)COC(=O)CCOc2ccccc2OC)c1,10
11,CCS(=O)(=O)c1ccc(C(=O)NC)c(Cl)c1Cl,12
12,S=C(Nc1cccc(Br)c1)N1CCn2cccc2C1c1cccnc1 (stereo not given),15
13,O=C(CC1Nc2ccccc2NC1=O)Nc1ccccc1NC(=O)CC1Nc2ccccc2NC1=O (stereo not given),13
14,Cc1ccccc1Nc1nc(N)nc(CSc2ccccc2)n1,11
15,COc1ccc(NC(=O)Cn2c(=O)n(Cc3ccco3)c(=O)c3ccccc32)cc1,17
16,COc1cccc(OC)c1C(=O)OCC(=O)/C(C#N)=C(\C)N,11
17,COc1ccccc1N(C)S(=O)(=O)c1ccc(Cl)c(C(=O)N2CCC(C(N)=O)CC2)c1,11
18,NC(=O)Cc1ccc2sc(-c3ccccc3)nc2c1,4
19,COC(=O)C1=C(C)N(C)C(=S)NC1c1ccccc1 (stereo not given),13
20,Cc1cc(C)cc(C(=O)NC2C(=O)N3C(C(=O)O)=C(CSc4nnc(C)s4)CSC23)c1 (stereo not given),12
21,O=c1c2c(nc3n1CCCCC3)sc1c(O)cccc12,8
22,CCCCN(C(=O)/C=C/c1ccco1)c1c(N)n(CC(C)C)c(=O)[nH]c1=O,9

row,Structure (SMILES),fluorescence (KMESF)
1,O=C(COC(=O)C1CCCCC1)Nc1ccc([N+](=O)[O-])cc1,25
2,Cc1ccc(C2NC(C(=O)O)CS2)cc1 (stereo not given),11
3,CCCc1c(C)nc2c(Br)cccc2c1Cl,17
4,CCOC(=O)Cc1csc(NC(=O)Nc2ccccc2)n1,13
5,Cc1cccc(OCC(O)CN2CCN(CCN3C(=O)c4cccc5cccc(c45)C3=O)CC2)c1C (stereo not given),13
6,COc1cc(-c2cc(C(=O)OCC(=O)Nc3ccc4c(c3)OCO4)c3ccccc3n2)cc(OC)c1OC,4
7,CCc1nnc(NC(=O)c2cccs2)s1,15
8,COc1ccccc1-c1noc(CSc2nc(C)cc(=O)[nH]2)n1,20
9,COC(=O)c1ccc(-c2noc(CN(Cc3ccccn3)CC3CCCO3)n2)cc1 (stereo not given),18
10,CCNC(=O)c1ccc(OCC(=O)Nc2ccc(F)cc2)c(OC)c1,14
11,CCO/C=C1\C(=O)N(c2ccc(OCC)cc2)C(=O)c2ccccc21,14
12,CCOc1ccccc1/C=N/NC(=O)CNC(=O)COc1ccccc1,13
13,CCCCN1C(=S)NC[C@@H]1C(C)CC (stereo not given in full),20
14,CN(c1ccccc1)c1ccc(/C=c2\s/c(=C(/C#N)C(=O)C(C)(C)C)n(Cc3ccco3)c2=O)cc1,145 (active)
15,Cc1ccc2[nH]c(C(=O)O)c(NC(=O)c3ccccc3[N+](=O)[O-])c2c1,10
16,CNC(=O)CSc1nnnn1-c1ccc(C)cc1C,23
17,C=CCNC(=S)NNC(=O)COc1c(Cl)cc(Cl)cc1Cl,12
18,CCOC(=O)CSc1nc2c(sc(=S)n2CCc2ccccc2)c(=O)n1Cc1ccco1,11
19,OCC(CO)(CO)NCc1ccc(-c2ccccc2)cc1,236 (active)
20,O=C(CC12CC3CC(CC(C3)C1)C2)NCc1ccco1,15
21,CCCC(CCC(=O)OC)(C(=O)OCC)c1csc(N)n1 (stereo not given),262 (active)
22,CCOC(=O)C1=C(C)NC(C)=C(C(=O)OCC)C1c1ccccn1,252 (active)

row,Structure (SMILES),fluorescence (KMESF)
1,Cc1ccc(CN2CCC(N3CCC(C(=O)NCC4CCCO4)CC3)CC2)o1 (stereo not given),22
2,CC1CCCCC1NC(=O)CN1CCC(O)(c2ccc3c(c2)OCO3)CC1 (stereo not given),15
3,COCCCNc1nc2c(-c3cccc(C(F)(F)F)c3)nnn2c2ccccc12,16
4,CC1=C(C)CC(C(=O)NNC(=O)c2csc3c2CCC(C(C)(C)C)C3)C(C(=O)O)C1 (stereo not given),10
5,COCCSc1nnc(NC(=O)c2cc(OC)c(OC)cc2[N+](=O)[O-])s1,21
6,COc1ccccc1-n1c(=S)[nH]c2c(sc(=S)n2-c2ccc(C)cc2C)c1=O,25
7,Cc1ccc2c(Cl)c(C(=O)Nc3nn[nH]n3)sc2c1,15
8,CCOC(=O)C(NC(C)=O)C(=O)Nc1ccc(OC)cc1 (stereo not given),24
9,CNc1ccc(NC(C)=O)cc1[N+](=O)[O-],13
10,CCCCN1C(=O)/C(=C(/C#N)C(N)=O)c2ccccc21,16
11,Cc1ccc(-c2cc(C(=O)N/N=C/C=C/c3ccccc3)n[nH]2)o1,7
12,O=C1/C(=C\c2ccsc2)NC(=S)N1c1ccccc1,11
13,CCN(Cc1ccccc1)C(=O)CN1C(=S)NC(C)(C)CC1C (stereo not given),20
14,COc1ccc(/C=C2/SC(=O)N(CCCCCC(=O)Nc3ccccc3C(=O)O)C2=S)cc1,9
15,COc1cc(OC)cc(-c2nc3ccccc3c(=O)n2NC(=O)c2cccnc2Cl)c1,10
16,CCOC(=O)CSc1ccccn1,16
17,COC(=O)C1=C(C)N(C)C(C)=C(C(=O)OC)C1c1cccc(Br)c1,266 (active)
18,Cc1cc([N+](=O)[O-])ccc1NC(=O)C1CCCO1 (stereo not given),8
19,O=C(Cc1ccc(-c2ccccc2)cc1)NC(c1ccccc1)c1ccccc1,10
20,NC(=O)c1ccc(N2CCOCC2)nc1,10
21,COC(=O)CC1=NN(c2nc(C)cc(C)n2)C(=O)C1,14
